According to the supplement of paper PMC11732987, “Enantioselective OTUD7B fragment discovery through chemoproteomics screening and high-throughput optimisation” (Communications Chemistry, 2025):

Key:
Experiment in all cases: log2 ratio of Biotin-Ahx-Ub-VS probe labelling (fragment/DMSO); higher = less target engagement (more negative = stronger competition), active = hit call of the paper (q ≤ 0.05, log2 ratio ≤ -1)
Conditions in all cases: compound concentration: 200 uM; treatment time: 3 h
USP19 = target: T1, USP19 (UniProt O94966)
T1 sequence (whole entry): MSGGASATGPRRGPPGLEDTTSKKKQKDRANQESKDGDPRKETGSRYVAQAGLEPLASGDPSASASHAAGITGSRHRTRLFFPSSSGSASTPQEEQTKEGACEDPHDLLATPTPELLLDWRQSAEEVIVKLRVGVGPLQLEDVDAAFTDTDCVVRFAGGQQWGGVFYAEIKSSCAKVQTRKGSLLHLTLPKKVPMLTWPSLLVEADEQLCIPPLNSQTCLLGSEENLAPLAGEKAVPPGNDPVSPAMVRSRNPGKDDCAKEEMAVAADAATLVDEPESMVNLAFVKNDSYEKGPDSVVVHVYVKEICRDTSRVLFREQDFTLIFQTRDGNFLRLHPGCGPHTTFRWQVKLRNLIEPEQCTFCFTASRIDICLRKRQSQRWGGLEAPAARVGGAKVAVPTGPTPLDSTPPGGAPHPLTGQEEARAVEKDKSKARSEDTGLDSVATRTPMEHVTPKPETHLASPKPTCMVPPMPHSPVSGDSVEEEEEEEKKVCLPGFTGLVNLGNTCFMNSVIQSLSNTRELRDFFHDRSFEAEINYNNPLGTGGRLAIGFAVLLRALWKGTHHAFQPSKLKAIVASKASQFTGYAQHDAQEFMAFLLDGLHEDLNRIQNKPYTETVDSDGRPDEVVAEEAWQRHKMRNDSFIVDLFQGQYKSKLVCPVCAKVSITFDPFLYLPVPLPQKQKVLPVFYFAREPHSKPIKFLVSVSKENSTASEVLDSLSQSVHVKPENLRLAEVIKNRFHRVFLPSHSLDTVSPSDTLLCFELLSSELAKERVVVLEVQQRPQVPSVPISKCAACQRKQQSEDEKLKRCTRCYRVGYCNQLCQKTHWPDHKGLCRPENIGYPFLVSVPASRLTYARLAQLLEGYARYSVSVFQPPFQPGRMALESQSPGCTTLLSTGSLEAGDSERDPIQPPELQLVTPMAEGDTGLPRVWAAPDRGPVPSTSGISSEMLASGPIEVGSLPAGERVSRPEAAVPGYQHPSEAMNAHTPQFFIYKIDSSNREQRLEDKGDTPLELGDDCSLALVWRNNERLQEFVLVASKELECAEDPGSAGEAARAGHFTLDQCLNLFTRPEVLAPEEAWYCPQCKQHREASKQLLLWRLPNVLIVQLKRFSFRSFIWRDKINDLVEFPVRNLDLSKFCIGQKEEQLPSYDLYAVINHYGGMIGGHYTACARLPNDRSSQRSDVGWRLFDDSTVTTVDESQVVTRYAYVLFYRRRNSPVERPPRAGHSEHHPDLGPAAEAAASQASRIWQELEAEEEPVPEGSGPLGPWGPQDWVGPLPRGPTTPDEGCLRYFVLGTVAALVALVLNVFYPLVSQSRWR
Outline: (§1)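 HEK293T lysate in Tris/CHAPS/IGEPAL buffer with protease inhibitors (495 µg per sample) was given fragment at 200 µM or vehicle for 3 h, in triplicate. It then received Biotin-Ahx-Ub-VS at 0.5 µM final for 1 h. Labelled DUBs were NeutrAvidin-enriched, digested with LysC and trypsin, and run by diaPASEF LC-MS/MS. Values are average log2 fragment/vehicle ratios by unpaired t-test on global-median-normalised Spectronaut quantities of proteins with ≥2 unique peptides.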

USP22 = target: T2, USP22 (UniProt Q9UPT9)
T2 sequence (whole entry): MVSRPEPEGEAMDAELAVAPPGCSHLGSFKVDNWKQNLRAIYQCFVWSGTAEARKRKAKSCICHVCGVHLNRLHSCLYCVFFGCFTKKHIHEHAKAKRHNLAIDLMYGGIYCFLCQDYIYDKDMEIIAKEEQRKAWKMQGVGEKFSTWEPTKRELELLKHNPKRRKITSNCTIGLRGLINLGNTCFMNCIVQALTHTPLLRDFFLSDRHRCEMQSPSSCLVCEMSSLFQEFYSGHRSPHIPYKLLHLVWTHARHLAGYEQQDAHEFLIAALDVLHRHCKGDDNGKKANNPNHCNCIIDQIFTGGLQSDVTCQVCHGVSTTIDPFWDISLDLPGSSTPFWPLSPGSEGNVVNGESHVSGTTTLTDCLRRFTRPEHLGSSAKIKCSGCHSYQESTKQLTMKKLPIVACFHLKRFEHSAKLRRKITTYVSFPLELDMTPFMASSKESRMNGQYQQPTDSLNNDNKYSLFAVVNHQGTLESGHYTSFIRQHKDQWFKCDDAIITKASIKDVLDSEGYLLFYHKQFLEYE
Outline: as §1

USP24 = USP24 (UniProt Q9UPU5)
USP24, sequence (Q9UPU5 whole entry): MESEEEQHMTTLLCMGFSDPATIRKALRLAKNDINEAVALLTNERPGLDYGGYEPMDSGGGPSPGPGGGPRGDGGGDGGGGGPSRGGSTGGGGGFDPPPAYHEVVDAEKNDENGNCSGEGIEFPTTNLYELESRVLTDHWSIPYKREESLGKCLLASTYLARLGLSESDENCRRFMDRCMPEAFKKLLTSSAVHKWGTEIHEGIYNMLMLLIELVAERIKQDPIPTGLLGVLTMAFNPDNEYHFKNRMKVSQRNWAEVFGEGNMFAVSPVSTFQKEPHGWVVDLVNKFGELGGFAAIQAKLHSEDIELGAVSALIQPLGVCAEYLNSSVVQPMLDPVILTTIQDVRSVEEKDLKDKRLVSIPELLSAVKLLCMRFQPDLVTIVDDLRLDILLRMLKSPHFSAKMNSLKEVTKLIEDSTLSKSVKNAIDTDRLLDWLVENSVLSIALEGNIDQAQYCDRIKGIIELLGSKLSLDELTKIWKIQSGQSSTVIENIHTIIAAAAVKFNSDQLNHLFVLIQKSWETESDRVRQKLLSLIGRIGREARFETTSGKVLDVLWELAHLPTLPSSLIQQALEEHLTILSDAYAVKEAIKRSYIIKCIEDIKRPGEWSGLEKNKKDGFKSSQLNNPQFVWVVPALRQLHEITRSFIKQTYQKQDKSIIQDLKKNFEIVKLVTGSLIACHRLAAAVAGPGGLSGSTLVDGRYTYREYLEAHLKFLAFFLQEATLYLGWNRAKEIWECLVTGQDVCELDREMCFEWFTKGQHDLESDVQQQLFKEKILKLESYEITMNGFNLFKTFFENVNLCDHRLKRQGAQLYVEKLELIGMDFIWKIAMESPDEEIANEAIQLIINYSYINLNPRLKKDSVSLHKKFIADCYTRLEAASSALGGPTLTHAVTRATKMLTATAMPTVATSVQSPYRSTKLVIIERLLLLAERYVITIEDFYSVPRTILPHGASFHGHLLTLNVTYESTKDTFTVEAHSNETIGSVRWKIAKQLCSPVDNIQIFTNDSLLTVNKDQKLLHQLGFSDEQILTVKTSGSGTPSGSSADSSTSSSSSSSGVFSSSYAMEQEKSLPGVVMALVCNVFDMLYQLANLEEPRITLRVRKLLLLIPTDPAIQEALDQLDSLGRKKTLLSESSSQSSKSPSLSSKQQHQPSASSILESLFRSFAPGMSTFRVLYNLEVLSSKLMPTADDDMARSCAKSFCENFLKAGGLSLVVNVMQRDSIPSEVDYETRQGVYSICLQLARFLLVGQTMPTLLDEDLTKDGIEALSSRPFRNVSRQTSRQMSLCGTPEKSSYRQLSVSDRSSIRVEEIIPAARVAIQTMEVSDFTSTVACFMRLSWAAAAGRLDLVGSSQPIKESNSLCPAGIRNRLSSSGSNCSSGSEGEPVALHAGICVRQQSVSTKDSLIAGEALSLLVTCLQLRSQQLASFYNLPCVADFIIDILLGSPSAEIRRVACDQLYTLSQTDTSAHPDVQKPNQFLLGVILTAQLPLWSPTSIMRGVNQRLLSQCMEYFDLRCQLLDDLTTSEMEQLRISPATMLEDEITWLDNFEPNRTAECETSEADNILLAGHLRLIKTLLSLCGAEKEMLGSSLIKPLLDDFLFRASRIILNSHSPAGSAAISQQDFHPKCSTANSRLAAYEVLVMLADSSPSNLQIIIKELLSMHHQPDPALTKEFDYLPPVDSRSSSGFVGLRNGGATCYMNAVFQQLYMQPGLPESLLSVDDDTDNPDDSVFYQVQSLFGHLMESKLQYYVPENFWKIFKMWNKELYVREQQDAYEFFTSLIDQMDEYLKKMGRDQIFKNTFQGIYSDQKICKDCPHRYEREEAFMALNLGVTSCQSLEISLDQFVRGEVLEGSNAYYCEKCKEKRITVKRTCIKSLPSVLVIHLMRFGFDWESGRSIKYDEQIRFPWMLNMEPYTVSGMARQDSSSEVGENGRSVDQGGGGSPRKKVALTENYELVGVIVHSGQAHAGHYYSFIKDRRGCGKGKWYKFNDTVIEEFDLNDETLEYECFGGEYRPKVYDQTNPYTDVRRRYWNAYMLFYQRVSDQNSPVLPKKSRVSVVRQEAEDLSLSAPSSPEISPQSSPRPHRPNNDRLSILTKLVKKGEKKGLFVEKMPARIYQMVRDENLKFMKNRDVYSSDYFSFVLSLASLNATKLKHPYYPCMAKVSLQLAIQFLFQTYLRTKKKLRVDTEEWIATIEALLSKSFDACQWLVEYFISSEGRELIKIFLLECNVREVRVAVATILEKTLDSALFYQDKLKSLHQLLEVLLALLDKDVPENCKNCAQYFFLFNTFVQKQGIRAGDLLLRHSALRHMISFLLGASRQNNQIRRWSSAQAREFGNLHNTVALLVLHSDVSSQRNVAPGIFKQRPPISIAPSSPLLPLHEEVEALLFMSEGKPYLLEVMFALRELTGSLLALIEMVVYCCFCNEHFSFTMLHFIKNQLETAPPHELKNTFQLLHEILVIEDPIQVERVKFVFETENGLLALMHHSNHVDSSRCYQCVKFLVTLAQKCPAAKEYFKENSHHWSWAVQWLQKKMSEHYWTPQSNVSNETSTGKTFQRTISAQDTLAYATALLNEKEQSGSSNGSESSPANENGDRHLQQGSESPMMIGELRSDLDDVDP
Outline: as §1

USP25 = target: T3, USP25 (UniProt Q9UHP3)
T3 sequence (whole entry): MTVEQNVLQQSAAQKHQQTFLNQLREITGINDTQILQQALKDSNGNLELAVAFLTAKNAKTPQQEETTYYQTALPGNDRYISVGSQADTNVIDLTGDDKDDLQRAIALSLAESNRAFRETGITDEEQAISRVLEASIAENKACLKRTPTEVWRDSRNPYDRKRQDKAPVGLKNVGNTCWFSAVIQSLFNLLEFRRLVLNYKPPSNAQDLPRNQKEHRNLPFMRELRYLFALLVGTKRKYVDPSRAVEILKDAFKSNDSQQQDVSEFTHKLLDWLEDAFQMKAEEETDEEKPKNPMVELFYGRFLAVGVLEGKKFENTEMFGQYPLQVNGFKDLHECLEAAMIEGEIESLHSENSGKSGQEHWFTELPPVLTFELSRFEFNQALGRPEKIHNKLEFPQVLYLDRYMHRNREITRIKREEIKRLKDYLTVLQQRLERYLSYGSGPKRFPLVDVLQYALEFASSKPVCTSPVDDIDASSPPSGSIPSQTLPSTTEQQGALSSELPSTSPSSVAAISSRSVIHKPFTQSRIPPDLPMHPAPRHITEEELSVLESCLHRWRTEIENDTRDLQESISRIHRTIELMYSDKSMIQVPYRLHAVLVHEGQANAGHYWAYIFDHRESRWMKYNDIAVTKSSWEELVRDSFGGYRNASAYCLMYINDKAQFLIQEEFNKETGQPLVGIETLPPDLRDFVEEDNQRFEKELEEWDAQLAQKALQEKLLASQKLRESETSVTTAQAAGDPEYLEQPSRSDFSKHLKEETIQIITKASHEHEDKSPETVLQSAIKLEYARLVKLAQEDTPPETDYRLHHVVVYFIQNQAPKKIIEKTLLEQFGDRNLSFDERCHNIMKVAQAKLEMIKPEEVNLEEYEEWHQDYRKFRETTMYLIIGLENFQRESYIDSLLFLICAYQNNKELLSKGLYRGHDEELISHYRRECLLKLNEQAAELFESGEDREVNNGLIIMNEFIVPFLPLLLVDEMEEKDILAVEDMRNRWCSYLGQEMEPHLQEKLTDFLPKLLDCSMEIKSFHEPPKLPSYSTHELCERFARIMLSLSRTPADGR
Outline: as §1

USP28 = target: T4, USP28 (UniProt Q96RU2)
T4 sequence (whole entry): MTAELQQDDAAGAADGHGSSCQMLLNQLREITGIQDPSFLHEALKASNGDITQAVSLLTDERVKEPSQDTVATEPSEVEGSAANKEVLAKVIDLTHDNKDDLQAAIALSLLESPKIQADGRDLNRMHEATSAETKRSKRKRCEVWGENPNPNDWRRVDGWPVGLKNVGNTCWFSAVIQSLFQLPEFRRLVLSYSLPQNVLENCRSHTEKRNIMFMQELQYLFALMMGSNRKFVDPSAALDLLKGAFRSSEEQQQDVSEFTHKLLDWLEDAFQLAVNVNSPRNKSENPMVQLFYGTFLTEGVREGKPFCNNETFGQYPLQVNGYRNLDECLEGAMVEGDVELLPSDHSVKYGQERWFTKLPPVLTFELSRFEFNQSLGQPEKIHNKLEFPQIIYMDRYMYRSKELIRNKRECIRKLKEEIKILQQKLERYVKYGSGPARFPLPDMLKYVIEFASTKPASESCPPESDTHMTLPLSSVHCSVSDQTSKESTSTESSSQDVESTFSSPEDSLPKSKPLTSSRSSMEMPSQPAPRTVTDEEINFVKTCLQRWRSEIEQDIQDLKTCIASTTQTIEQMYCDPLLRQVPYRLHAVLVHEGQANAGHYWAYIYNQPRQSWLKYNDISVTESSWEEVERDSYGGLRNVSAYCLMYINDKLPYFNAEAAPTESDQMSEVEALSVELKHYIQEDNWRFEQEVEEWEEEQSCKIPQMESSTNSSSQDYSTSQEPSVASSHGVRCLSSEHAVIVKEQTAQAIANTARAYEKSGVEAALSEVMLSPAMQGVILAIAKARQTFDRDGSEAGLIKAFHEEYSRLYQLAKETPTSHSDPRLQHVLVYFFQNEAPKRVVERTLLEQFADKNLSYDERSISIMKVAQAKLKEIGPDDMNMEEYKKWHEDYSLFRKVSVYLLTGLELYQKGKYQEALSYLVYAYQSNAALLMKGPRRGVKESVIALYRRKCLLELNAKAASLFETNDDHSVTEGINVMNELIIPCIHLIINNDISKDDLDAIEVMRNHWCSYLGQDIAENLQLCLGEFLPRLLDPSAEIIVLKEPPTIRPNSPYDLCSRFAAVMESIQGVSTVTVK
Outline: as §1

Measured: log2 ratio of Biotin-Ahx-Ub-VS probe labelling

Cl.O=C(CCl)N1CCc2ncncc2C1
inactive: USP19 -0.554 | USP22 -0.0201 | USP24 -0.491 | USP25 -0.276 | USP28 -0.582
